Tgondii IFNg: T. gondii growth inhibition with IFN-gamma, primary screen, cell-based; Toxoplasma gondii growth in IFN-gamma-treated host cells; hits give low values; activity change, negative = inhibition, % (concentration not given with the values); 3.8% of 69,000 active; AID 1259416, 2018; in the data active = activity change below about -70%, passing the limit was not always enough;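 also: host cells are HeLa cells infected with Toxoplasma gondii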
* = called active by the depositor; ! = repeats disagree. The entries come from a sample that favours hits as a whole.

`Cc1noc(-c2cc(=O)n(CC(=O)NC3CCCC3)c3ccccc23)n1` gave Tgondii IFNg 68.
`C[C@H](CO)N1C[C@H](C)[C@H](CN(C)C(=O)c2ccncc2)OCCCC[C@H](C)Oc2ccc(NS(=O)(=O)c3cccs3)cc2C1=O` gave Tgondii IFNg -47.
For COCCN1C(=O)CCc2cc(NC(=O)c3cncc(Br)c3)ccc21 the results were Tgondii IFNg 1.
Screening CC1=C(C(=O)NC2CCN(Cc3ccccc3)CC2)C2(CCCCC2)OC1=O returned Tgondii IFNg -15.
Screening Cc1ccc(-c2nc3c(s2)CN(S(=O)(=O)c2ccc(C)c(C)c2)CC3)cc1 returned Tgondii IFNg -25.
`C[C@]12CC[C@@H]3c4ccc(O)cc4CC[C@H]3[C@@H]1CCC2=O` gave Tgondii IFNg -77*!.
Screening CCNC(=O)c1c2c(N3CCN(C)CC3)ncnc2n2ccccc12 returned Tgondii IFNg 35.
`CN1CC(=O)N(c2ccccc2)CC12CCN(C(=O)N1CCCC1)C2` (centres undefined) gave Tgondii IFNg -1.
`C=CCn1c(=O)c(C(=O)NCc2ccc(C)o2)c(O)c2ccccc21` gave Tgondii IFNg -15.
CO[C@@H]1CCN(C(=O)N2CCOCC2)[C@H]1Cc1ccccc1 was read as Tgondii IFNg -36.
`OCCN1CCCC2(COCCN(c3nncs3)C2)C1` (centres undefined) gave Tgondii IFNg 28.
For COc1ccc(-c2coc3cc(O)cc(O)c3c2=O)cc1 the results were Tgondii IFNg 173.
Screening NC(=O)c1[nH]c(C2CCCN(C(=O)COc3ccccc3)C2)nc1-c1ccccc1 (centres undefined) returned Tgondii IFNg -23.
For C[C@H](CO)N1C[C@H](C)[C@@H](CN(C)Cc2ccc(Oc3ccccc3)cc2)Oc2c(NC(=O)CCC(F)(F)F)cccc2C1=O the results were Tgondii IFNg -65.
Screening C[C@H](Oc1cc(-c2cnn(C3CCNCC3)c2)cnc1N)c1c(Cl)ccc(F)c1Cl returned Tgondii IFNg 3.
For COc1ccc(C)cc1NC(=O)Cn1ncc2c(N3CCN(c4ccccn4)CC3)ncnc21 the results were Tgondii IFNg 116.
`COc1ccc(Cc2nc3ccccc3n2CCCOc2ccccc2OC)cc1OC` gave Tgondii IFNg -97*.
Screening Brc1c(NC2=NCCN2)ccc2nccnc12 returned Tgondii IFNg 11.
Screening O=C1CO[C@H]2CN(C(=O)COc3ccccc3)C[C@@H]2N1 returned Tgondii IFNg -27.
For Cc1nc(N2CCN(c3cc(=O)[nH]nc3-c3ccccc3)CC2)c2cnn(C)c2n1 the results were Tgondii IFNg -84*.
Screening O=c1c2c([nH]c3ccc(Br)cc13)CCCC2 returned Tgondii IFNg -94*.
`C=CCN1CCOC2(CCN(c3nccs3)CC2)c2ccccc21` gave Tgondii IFNg 9.
CC(C)CCC1=NC2(CCN(C(=O)C3CCOC(C)(C)C3)CC2)C(=O)N1 (centres undefined) was read as Tgondii IFNg 2.
Screening COC(=O)CCNC(=O)CC(=O)Nc1ccc(C)cc1C returned Tgondii IFNg 8.
COc1ccc(CCCNC(=O)c2ccc(-c3cccc4cccnc34)nc2)cc1 was read as Tgondii IFNg -23.
Screening O=C1CC(C(=O)O)C(c2ccccc2)O1 (centres undefined) returned Tgondii IFNg 20.
`O=C(O)CSc1nc2cc(Cl)ccc2s1` gave Tgondii IFNg -107*.
Screening COc1ccc(-c2nc(CCNC(=O)c3ccccc3F)cs2)cc1 returned Tgondii IFNg 412.
`CC1(C)CC(=O)c2cc(-c3ccccc3)n(CC(=O)O)c2C1` gave Tgondii IFNg 18.
Screening COC(=O)c1[nH]ncc1CN1CCN(c2ccccc2OC)C(C)(C)C1 returned Tgondii IFNg 8.
`CCOCC(=O)N1CCC2(CCC(=O)N2CCN2CCCC2)CC1` gave Tgondii IFNg -89*.
`CCOCC1CN(Cc2ccncc2)Cc2nnn(CC3CC3)c21` (centres undefined) gave Tgondii IFNg -46.
Screening CC(C)c1cc(C(=O)NCc2nc(-c3ccccc3)no2)n(C)n1 returned Tgondii IFNg -100*.
`COc1ccc(-c2cnc(N)cn2)cc1Cl` gave Tgondii IFNg -88*.
For CCOCC1CC2(COCCN2S(=O)(=O)c2ccccc2)CO1 (centres undefined) the results were Tgondii IFNg -10.
For CN(Cc1ncc[nH]1)[C@@H]1CS(=O)(=O)C[C@H]1O the results were Tgondii IFNg -6.
`C=CC(=O)Nc1cccc(Oc2nc(Nc3ccc(N4CCN(C)CC4)cc3OC)ncc2Cl)c1` gave Tgondii IFNg -67.
`CN(C)CCNC(=O)C1CC2(CO1)CN(C(=O)c1ccccc1)c1ccccc12` (centres undefined) gave Tgondii IFNg 20.
For N#Cc1c(=O)[nH]c(O)c2c(=N)oc3ccc(Cl)cc3c12 the results were Tgondii IFNg 60.
Screening Cc1nnc([C@H]2CO[C@H]3CN(C(=O)c4cc(C)c(C)s4)C[C@H]32)o1 returned Tgondii IFNg -3.
COc1ccc(Nc2nc(-c3nnc(-c4ccc(C)cc4)o3)nc3ccccc23)cc1Cl was read as Tgondii IFNg 277.
For Cc1cc(-c2ccccc2CO)ccc1NC(=O)c1cccnc1 the results were Tgondii IFNg -28.
S=C(NCCc1ccccn1)NN1C2CSC1CS2 was read as Tgondii IFNg -84*.
Cc1cc(C)n(Cc2nc(-c3ccc(NC(=O)C4CCCC4)cc3)oc2C)n1 was read as Tgondii IFNg -11.
For COCCN(C)C(=O)c1ccc2nnc(C3CCN(Cc4ccccc4)C3)n2c1 (centres undefined) the results were Tgondii IFNg -2.
For COc1ccc(-n2nnc(C(C)=O)c2Nc2ccc(C(=O)N3CCCC3)cc2)cc1 the results were Tgondii IFNg -59.
Screening Cc1noc(C)c1C1CCCN1Cc1ccc(-n2cncn2)cc1 (centres undefined) returned Tgondii IFNg 9.
`Cc1ccc(NC(=O)CN2C(=O)CCc3cc(Br)ccc32)c(C)c1` gave Tgondii IFNg 30.
`COCCn1c(COc2ccc(Cl)cc2)nc2ccccc21` gave Tgondii IFNg 71.
Screening COc1ccccc1CNC(=O)c1cncc(NS(=O)(=O)c2ccc3c(c2)OCCO3)c1 returned Tgondii IFNg -7.
For O=C(NCc1noc(Cc2ccccc2)n1)c1cccc2ccnn12 the results were Tgondii IFNg 7.
For Fc1ccc(CN2CCO[C@H]3[C@H]2CC[C@H]3OCCCn2cccn2)cc1 the results were Tgondii IFNg -94*.
`Cc1ccc(C2c3[nH]c4ccccc4c3CCN2C(=O)c2ccnn2C)cc1` (centres undefined) gave Tgondii IFNg 175.
`O=C(c1cnccn1)N1CCC2(CCCN2Cc2cccnc2)CC1` gave Tgondii IFNg 5.
Screening O=C(NCCc1csc(-c2ccccc2)n1)[C@H]1CSCN1C(=O)Cc1ccc(F)cc1 returned Tgondii IFNg 2.
`CC(C)Oc1ccc(C2NC(=O)c3ccccc3O2)cc1` (centres undefined) gave Tgondii IFNg -98*.
`CN1CCN(CC2(CNC(=O)c3c(O)cccc3O)CC2)CC1` gave Tgondii IFNg 11.
`CC(C)CN1Cc2ccccc2C2(CCN(C(=O)c3ccco3)CC2)C1` gave Tgondii IFNg 11.
`Cc1ccc(CNC(=O)c2cc3cc(S(=O)(=O)N(C)C)ccc3n2Cc2ccncc2)cc1` gave Tgondii IFNg -17.
CCOc1ccc(CNC(=O)Cn2ncc3c(N4CCC(C)CC4)ncnc32)cc1OCC was read as Tgondii IFNg 189.

Source: PubChem BioAssay (Broad Institute)
